Many of the other results were omitted from the sample, so hits are more common in it than they were.
GluA2 TARP mod = GluA2-stargazin AMPA receptor complex modulation | O88602+P19491 | HEK293 GluA2+stargazin, membrane potential dye (FDSS), glutamate EC50; hits were called plate by plate, in both directions | calls only at 30 µM | actives 3.5% (n = 40,000) | AID 1259245;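 active = any of four per-well response measures lying three or more SD from its plate-wide compound average, in either direction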
Target sequence (O88602 whole entry, looked up): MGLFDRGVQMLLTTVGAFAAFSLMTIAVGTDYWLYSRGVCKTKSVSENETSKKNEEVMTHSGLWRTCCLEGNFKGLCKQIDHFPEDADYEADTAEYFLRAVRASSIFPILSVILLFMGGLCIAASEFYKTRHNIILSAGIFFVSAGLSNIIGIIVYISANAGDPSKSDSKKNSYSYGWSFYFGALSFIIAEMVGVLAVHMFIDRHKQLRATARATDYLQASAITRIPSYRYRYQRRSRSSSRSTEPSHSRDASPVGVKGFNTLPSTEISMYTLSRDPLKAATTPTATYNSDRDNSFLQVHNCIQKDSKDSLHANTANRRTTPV
Target sequence (P19491 whole entry, looked up): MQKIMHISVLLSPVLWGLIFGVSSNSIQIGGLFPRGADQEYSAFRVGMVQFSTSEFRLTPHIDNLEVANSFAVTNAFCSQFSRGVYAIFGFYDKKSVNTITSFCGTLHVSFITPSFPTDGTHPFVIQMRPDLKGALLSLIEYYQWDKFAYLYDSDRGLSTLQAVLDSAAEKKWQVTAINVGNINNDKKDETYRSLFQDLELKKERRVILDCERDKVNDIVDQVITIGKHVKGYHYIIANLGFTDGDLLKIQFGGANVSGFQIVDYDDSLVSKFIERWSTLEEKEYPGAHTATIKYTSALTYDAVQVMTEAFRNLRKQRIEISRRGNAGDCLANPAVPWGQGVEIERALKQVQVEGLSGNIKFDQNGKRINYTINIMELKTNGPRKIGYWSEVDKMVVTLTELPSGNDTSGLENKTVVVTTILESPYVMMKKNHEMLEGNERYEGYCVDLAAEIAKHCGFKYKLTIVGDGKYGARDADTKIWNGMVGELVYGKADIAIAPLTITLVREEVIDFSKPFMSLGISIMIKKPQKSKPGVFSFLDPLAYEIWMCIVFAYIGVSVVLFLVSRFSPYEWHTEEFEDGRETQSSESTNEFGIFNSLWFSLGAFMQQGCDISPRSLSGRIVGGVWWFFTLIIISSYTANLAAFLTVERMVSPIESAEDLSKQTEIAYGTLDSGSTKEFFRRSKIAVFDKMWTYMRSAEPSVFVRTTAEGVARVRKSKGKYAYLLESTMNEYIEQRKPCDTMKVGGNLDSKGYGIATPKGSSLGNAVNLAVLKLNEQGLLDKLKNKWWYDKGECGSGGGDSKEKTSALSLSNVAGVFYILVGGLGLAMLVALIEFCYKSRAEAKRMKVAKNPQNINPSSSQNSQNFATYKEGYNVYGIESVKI
GIRK2 act = Activates human GIRK2-containing potassium channels; activation (% efficacy), % for hits at 37.5 µM; 34,000 tested, under 10 active; AID 1259324; P48051; HEK293 GIRK2/NPY4 cells, thallium flux fluorescence;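 active = primary screen hit, no activity in plain HEK293 cells, and in GIRK2-only cells above 5% efficacy rising with concentration; inactive = the rest, including fluorescent compounds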;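 also: efficacy is normalized control-subtracted fluorescence 15 s after thallium addition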
* hit, by the source's call; i = inactive; / = no result given; + = active, no number.

SMILES	GluA2 TARP mod	GIRK2 act
CS(=O)(=O)N1CCC(C(=O)Nc2nnc(-c3ccc4c(c3)OCCO4)o2)CC1	/	i
COc1cc(NC(=O)Nc2ccc(CN3CCN(C)CC3)cc2)cc(OC)c1OC	i	i
Cc1ccc(C(CNC(=O)COc2ccc3ccccc3c2)N(C)C)cc1 (centres undefined)	+	i
O=C(CCCn1nc(-c2ccccc2)ccc1=O)Nc1ccc2c(c1)OCCO2	/	i
COc1ccc(-c2nc3c(c(=O)c4ccccc4n3C)c(=O)n2CC(C)C)cc1	i	/
COc1ccc(-c2ccc(=O)n(CCNS(=O)(=O)c3cc(C)c(C)cc3C)n2)cc1	+	/
O=C(Nc1ccc(F)cc1)c1csc(NS(=O)(=O)c2ccccc2)n1	i	i
COc1ccc(CCC(=O)Nc2cc(-n3c(C)nc4ccccc4c3=O)ccc2F)cc1	i	i
COCCn1c(=NC(=O)c2ccno2)sc2cc(F)cc(F)c21	+	i
NC(=O)CSc1nc(-c2ccccc2)c(NC(=O)c2cccc(Cl)c2)s1	+	i
O=S(=O)(NCCC(O)c1cccs1)c1ccc(OC(F)(F)F)cc1 (centres undefined)	+	i
O=C(NCC1CCN(C(=O)c2ccccc2F)CC1)c1ccc2nsnc2c1	i	i
CC(C)N1CCc2c(sc(NC(=O)Cc3ccccc3)c2-c2nc3ccccc3s2)C1	i	/
CCc1ccc(-n2c(-c3ccccc3)cn3c4c(=O)n(CC(N)=O)c(=O)n(C)c4nc23)cc1	i	/
CCN(CC)CCn1c(C)cn2c3c(=O)n(CCc4ccccc4)c(=O)n(C)c3nc12	+	i
Cc1ccc(C(=O)NCCOc2ccc(-c3cccs3)nn2)cc1[N+](=O)[O-]	i	i
Cc1nn(CC(O)COc2ccc3c4c(c(=O)oc3c2)CCC4)c(C)c1Cl (centres undefined)	i	i
CCOc1ccc(C(=O)CSc2nccn(-c3ccc(C)cc3)c2=O)cc1	i	/
Cc1nnsc1C(=O)N1CCC(CNC(=O)Nc2cccc(Cl)c2)CC1	+	i
COc1ccc(S(=O)(=O)CC(=O)N2CCN(c3nc4c(C)ccc(Cl)c4s3)CC2)cc1	i	/
CSCCC(C)(O)CNS(=O)(=O)c1ccc(Br)s1 (centres undefined)	i	/
CCOc1ccc(OCC)c(S(=O)(=O)NCCn2nc(-c3ccc(OC)cc3)ccc2=O)c1	+	/
O=C(CS(=O)(=O)c1ccc(Cl)s1)Nc1cccc(C(F)(F)F)c1	+	i
COc1ccc(CCC(=O)Nc2sc(SCC(N)=O)nc2-c2ccccc2)cc1	i	i
O=C(Nc1ccc(F)c(Cl)c1)c1cc(C2CC2)n(C2CCS(=O)(=O)C2)n1 (centres undefined)	+	i
SMILES	GluA2 TARP mod	GIRK2 act
O=C(Nc1ccc(-n2cnnn2)cc1)c1cc(-c2ccco2)n(C2CCS(=O)(=O)C2)n1 (centres undefined)	i	i
COc1ccc(S(=O)(=O)CC(=O)Nc2nccs2)cc1	i	i
COc1ccc(S(=O)(=O)N2CCCCCC2)c(C)c1C	i	/
COc1cc(NS(=O)(=O)c2ccc3c(c2)CCCC3)ccc1N1CCCCC1=O	+	i
Cc1cc(NC(=O)CSc2nc(=O)n(N3CCN(C)CC3)c3c2CCC3)no1	+	i
O=[N+]([O-])c1ccc(C2=NCCN2)cc1	+	/
O=S(=O)(NCC(O)c1ccc(C(F)(F)F)cc1)c1ccc(F)c(Cl)c1 (centres undefined)	+	i
O=S(=O)(NCCNc1ccc(Nc2ccccn2)nn1)c1ccc(F)cc1	i	i
COc1ccc(C(=O)Nc2nnc(-c3cc4cccc(OC)c4o3)o2)cc1OC	+	/
COc1ccc(S(=O)(=O)N2CCN(c3ccc(Nc4ccccn4)nn3)CC2)cc1	i	i
NC(=O)C1CCN(C(=O)Cc2cc(-c3ccc(F)cc3)on2)CC1	i	i
COc1ccc(-c2cc(=O)n(CC(=O)NCCc3ccccc3OC)cn2)cc1	/	i
COc1cccc(OCCn2c(CN3CCCCC3)nc3ccccc32)c1	i	/
COc1cccc(N2C(=O)c3cccc4c(N5CCCCCC5)ccc(c34)C2=O)c1	i	/
COC(=O)C(C)n1c(C)c(C)n2c3c(=O)n(C)c(=O)n(C)c3nc12 (centres undefined)	+	i
C=CCN1CC(c2nc3ccccc3n2Cc2c(Cl)cccc2Cl)CC1=O (centres undefined)	+	/
Cn1c(=O)[nH]c(=O)c2c1nc(NCCc1ccccc1)n2CC(=O)O	i	i
Cc1ccc(S(=O)(=O)N2CCCCC2CC(=O)NC2CCCCC2)cc1 (centres undefined)	i	/
COc1cccc2cc(C(=O)N(Cc3cccn3C)C3CC3)oc12	/	i
Cc1nc2c(ccc3nc(NC(=O)CCCS(=O)(=O)c4ccc(Cl)cc4)sc32)s1	i	/
Cc1cc(C(=O)Nc2nc3c(s2)CN(C)CC3)no1	i	i
O=C(c1ccc(S(=O)(=O)N2CCOCC2)cc1)N(C(=O)N1CCCCC1)c1cccc(Cl)c1	+	i
CCOc1ccc2ccccc2c1C(=O)NCC(c1cccs1)N(C)C (centres undefined)	+	i
COc1ccc(-c2nnc3ccc(OCCNC(=O)c4cccs4)nn23)cc1OC	i	i
Cc1cc(C)c(C)c(OCC(O)CN2CC(C)CC(C)C2)c1 (centres undefined)	+	i
SMILES	GluA2 TARP mod	GIRK2 act
CCN(CC)C(=O)CSc1ccnc2c1c(=O)n(C)c(=O)n2C	i	i
O=S(=O)(NCC(O)(c1ccco1)C1CC1)c1cc(F)ccc1F (centres undefined)	i	i
O=C(Nc1cccc(-c2cnc3n2CCC3)c1)c1ccc2c(c1)OCO2	+	i
O=C(Nc1ccc(S(=O)(=O)Nc2nccs2)cc1)c1nc(-c2cnccn2)no1	+	i
CC(C)CCn1c(C2CC(=O)N(Cc3ccccc3)C2)nc2ccccc21 (centres undefined)	+	/
CC(C)NC(=O)Cn1cc(-c2nc(-c3cnccn3)no2)ccc1=O	i	i
COCc1c(C(=O)NC2CCCC2)nnn1-c1ccc(C)cc1	+	i
CCCCS(=O)(=O)NCCNc1cc(-n2cccn2)ncn1	+	i
O=S(=O)(NCC(O)c1ccc(C(F)(F)F)cc1)c1ccc2c(c1)CCCC2 (centres undefined)	i	i
O=C(CCc1ccccc1)NCC1CCN(Cc2cccs2)CC1	/	i
CCOc1ccccc1NC(=O)Nc1ccc2c(c1)CC(=O)N2CC	i	i
CCOC(=O)c1ccccc1NC(=O)CSc1c(C)cnc2c1c(=O)n(C)c(=O)n2C	i	i
O=C(c1ccc(Br)o1)N1CCC(Cn2cnc3ccccc32)CC1	+	i
Cc1ccccc1-c1ccc(N2CCC(C(=O)NCc3cccnc3)CC2)nn1	i	i
CCCOc1ccc(S(=O)(=O)Nc2ccc3c(c2)N(S(=O)(=O)CC)CCC3)cc1	i	/
Cc1ccc(C)c(Cn2c(=O)c3c(nc4oc(-c5ccc(F)cc5)cn43)n(C)c2=O)c1	i	/
COc1cccc(-n2c(C)c(C)n3c4c(=O)n(CC(=O)OCc5ccccc5)c(=O)n(C)c4nc23)c1	i	/
CSc1ccccc1NC(=O)c1ccc(=O)n(Cc2ccc(C(F)(F)F)cc2)c1	i	i
COc1cc(/C=C/C(=O)NCCc2ccsc2)cc(OC)c1OC	i	i
O=C(CSc1ncc(-c2ccc(F)cc2)o1)Nc1ccc(F)cc1Cl	/	i

Compound activity (PubChem BioAssay)
